Values joined by “and” are separate entries in the source; they are usually repeats but may differ in a detail not shown here. Equal values may be shown once. Records with an inconclusive call do not appear. Some compounds were tested as several samples or in several runs, with calls that do not always agree. Active and inactive are the calls of the source. The calls were made as follows, unless noted: active = hit-call score of the fitted dose curve at least 0.9, where 1 is the maximum; inactive = score below 0.9.
Key:
[1] = molecular target: Paired box protein Pax-6 (Homo sapiens) (UniProt P26367); test: ATG_Pax6_CIS: Attagene CIS-FACTORIAL HepG2 Assay for human Paired Box 6 (PAX6) (AID 2282956); conditions: HepG2 CIS-FACTORIAL PAX6 reporter transcription, RNA readout; actives raise or lower the signal
Summary of the method: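 Transient MRTU transfection of HepG2 → compound exposure 24 h → TriZol RNA, oligo(dT) RT → PCR, 6-FAM primer extension, HpaI cut → capillary electrophoresis; activity fitted both directions against DMSO.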

[2] = ATG_PXRE_CIS: Attagene CIS-FACTORIAL HepG2 Assay for human Pregnane X Receptor Element (PXRE) (AID 2282957); conditions: HepG2 Attagene CIS-FACTORIAL PXRE reporter, mRNA; actives raise or lower the signal
Summary of the method: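 Cis-element reporter mRNA in human hepatoma HepG2 cells is measured 24 h post-dosing by RT-PCR, primer-extension labeling and capillary electrophoresis; gain or loss of signal is fitted relative to DMSO.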

[3] = ATG_PPRE_CIS: Attagene CIS-FACTORIAL HepG2 Assay for human Peroxisome Proliferator-activated Response Element (PPRE) (AID 2282958); conditions: HepG2 PPRE cis-element reporter, Attagene transcription factor profiling; actives raise or lower the signal
Summary of the method: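 Endogenous PPRE-driven transcription is measured in HepG2 cells carrying transfected multi-reporter constructs. Reporter transcripts are quantified by RT-PCR, HpaI digestion and capillary electrophoresis 24 h after dosing. DMSO baseline, bidirectional fit.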

[4] = ATG_RORE_CIS: Attagene CIS-FACTORIAL HepG2 Assay for human RAR-related Orphan Receptor Element (RORE) (AID 2282959); conditions: HepG2 Attagene cis-factorial RORE reporter, mRNA; actives raise or lower the signal
Summary of the method: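 RORE reporter transcripts reflecting endogenous factor activity were read after 24 h compound exposure of transfected HepG2 cells, using reverse transcription, PCR, fluorescent labelling and capillary electrophoresis sizing. Gain or loss fitted against DMSO.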

[5] = ATG_Sox_CIS: Attagene CIS-FACTORIAL HepG2 Assay for human SRY-box transcription factor (SOX) (AID 2282960); conditions: HepG2 Attagene cis-factorial SOX reporter, mRNA; actives raise or lower the signal
Summary of the method: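 Reporter transcripts, measured by RT-PCR and capillary electrophoresis of labelled fragments, report endogenous SOX transcription factor activity. Transiently transfected human HepG2 cells receive chemical for 24 h; changes in either direction are fitted relative to DMSO.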

[6] = molecular target: Transcription factor Sp1 (Homo sapiens) (UniProt P08047); test: ATG_Sp1_CIS: Attagene CIS-FACTORIAL HepG2 Assay for human Specificity Protein 1 (Sp1) (AID 2282961); conditions: HepG2 Sp1 cis-reporter transcription, actives raise or lower the signal
Summary of the method: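 Read-out is reporter transcript level, measured by RT-PCR and fluorescent capillary electrophoresis after 24 h chemical treatment. System: transiently transfected HepG2 cells reporting endogenous transcription factor activity; gain or loss fitted against DMSO baseline.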

[7] = ATG_SREBP_CIS: Attagene CIS-FACTORIAL HepG2 Assay for human Sterol Regulatory Element Binding (SREBP) (AID 2282962); conditions: HepG2 Attagene cis-factorial SREBP reporter, mRNA; actives raise or lower the signal
Summary of the method: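 Transfected HepG2 (cis-regulated reporter library, endogenous TFs) → compound 24 h → total RNA → oligo(dT) RT → reporter-specific PCR → FAM primer extension, HpaI cut → CE fluorescence. Fit bidirectional vs DMSO.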

[8] = molecular target: Signal transducer and activator of transcription 3 (Homo sapiens) (UniProt P40763); test: ATG_STAT3_CIS: Attagene CIS-FACTORIAL HepG2 Assay for human Signal Transducer and Activator of Transcription 3 (STAT3) (AID 2282963); conditions: HepG2, Attagene cis-factorial STAT3 reporter transcription; actives raise or lower the signal
Summary of the method: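 Transcript-level reporter assay. HepG2 transient MRTU transfection, 24 h exposure, fluorescence detection after RT-PCR and CE; DMSO baseline.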

[9] = ATG_TA_CIS: Attagene CIS-FACTORIAL HepG2 Assay for human TA Basal Promoter (AID 2282964); conditions: HepG2 Attagene CIS-factorial TA basal promoter reporter; actives raise or lower the signal
Summary of the method: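 HepG2 cells transiently transfected with multiple reporter units under cis promoter elements, reporting endogenous transcription factor activity; this endpoint tracks the TA basal promoter as background control. Reporter mRNA after 24 h dosing measured by RT-PCR/capillary electrophoresis; bidirectional fits versus DMSO.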

[10] = ATG_TCF_b_cat_CIS: Attagene CIS-FACTORIAL HepG2 Assay for human T-Cell-Factor with beta-catenin (TCF/b-cat) (AID 2282965); conditions: HepG2 TCF/beta-catenin cis-reporter transcription, actives raise or lower the signal
Summary of the method: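 HepG2 cells transiently transfected with multiple cis-promoter-regulated reporter transcription units, so endogenous transcription factor activity is measured. Reporter mRNA read 24 hours after dosing by RT-PCR, fluorescent labelling and capillary electrophoresis; bidirectional fitting against DMSO.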

[11] = ATG_TAL_CIS: Attagene CIS-FACTORIAL HepG2 Assay for human TAL Basal Promoter (AID 2282966); conditions: HepG2 Attagene cis-factorial TAL promoter reporter; actives raise or lower the signal;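 also: background control endpoint measuring basal TAL promoter reporter mRNA not a specific factor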
Summary of the method: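 In this cell-based multiplex, HepG2 liver cells bearing cis-promoter reporter constructs are dosed for 24 hours. Total RNA is reverse-transcribed and amplified, labelled fragments are sized by capillary electrophoresis, and signal changes are fitted bidirectionally versus DMSO.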

[12] = ATG_TGFb_CIS: Attagene CIS-FACTORIAL HepG2 Assay for human Transforming Growth Factor (TGF) (AID 2282967); conditions: HepG2 Attagene CIS TGFb reporter, mRNA transcription; actives raise or lower the signal
Summary of the method: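 HepG2 cells transiently transfected with cis-promoter-driven multiple reporter units measure endogenous TF activity; reporter mRNA quantified at 24 h by RT-PCR, FAM labeling, HpaI digestion and capillary electrophoresis. Bidirectional fit vs DMSO.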

[13] = molecular target: Nuclear receptor subfamily 1 group I member 3 (Homo sapiens) (UniProt Q14994); test: ATG_CAR_TRANS: Attagene TRANS-FACTORIAL HepG2 Assay for human Constitutive Androstane Receptor (CAR) (AID 2282969; active = hit-call score of the fitted dose curve at least 0.9, where 1 is the maximum;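 also: activators raise reporter mRNA above DMSO so AC50 marks induction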); conditions: HepG2 Attagene TRANS-FACTORIAL CAR reporter
Summary of the method: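 HepG2 cells transiently transfected with multiplexed GAL4-UAS reporter units expressing chimeric NR-Gal4 proteins; compound exposure 24 h. Reporter mRNA measured by RT-PCR, 6-FAM labelling, HpaI digestion and capillary electrophoresis; gain-of-signal fitted against DMSO baseline.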

[14] = molecular target: Steroid hormone receptor ERR1 (Homo sapiens) (UniProt P11474); test: ATG_ERRa_TRANS: Attagene TRANS-FACTORIAL HepG2 Assay for human Estrogen-Related Receptor alpha (ERRa) (AID 2282971; active = hit-call score of the fitted dose curve at least 0.9, where 1 is the maximum); conditions: HepG2 Attagene TRANS reporter, ERRa transactivation
Summary of the method: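 Transfected HepG2, 24 h dosing, ERRa-Gal4 chimera driving GAL4-UAS reporter. Readout: reporter mRNA via RT-PCR plus capillary electrophoresis (fluorescence). Positive direction vs DMSO control.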

[15] = molecular target: X-box-binding protein 1 (Homo sapiens) (UniProt P17861); test: ATG_Xbp1_CIS: Attagene CIS-FACTORIAL HepG2 Assay for human X-box Binding Protein 1 (XBP1) (AID 2282972); conditions: HepG2 XBP1 cis-element reporter, Attagene multiplex; actives raise or lower the signal
Summary of the method: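 HepG2, transient MRTU transfection (cis-promoter driven), 24 h compound exposure. Total RNA → oligo(dT) RT → PCR → 6-FAM labeling → HpaI cut → CE. Bidirectional fit vs DMSO.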

[16] = ATG_M_19_TRANS: Attagene TRANS-FACTORIAL HepG2 Assay for M19 Transcription Factor (Internal Marker) (AID 2282974; active = hit-call score of the fitted dose curve at least 0.9, where 1 is the maximum); conditions: HepG2 Attagene TRANS-FACTORIAL M19 internal marker reporter
Summary of the method: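 Background-control readout: after 24 h chemical exposure of transfected HepG2 carrying GAL4-driven reporter units, RNA was reverse-transcribed, amplified, fluorescently labeled and sized by capillary electrophoresis; gain-of-signal fit against DMSO.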

[17] = ATG_GAL4_TRANS: Attagene TRANS-FACTORIAL HepG2 Assay for GAL4 (Internal Marker) (AID 2282976; active = hit-call score of the fitted dose curve at least 0.9, where 1 is the maximum); conditions: HepG2 Attagene TRANS GAL4 internal marker reporter
Summary of the method: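 RT-PCR/capillary electrophoresis readout of reporter mRNA. HepG2, transient MRTU transfection (GAL4-UAS reporters), 24 h compound exposure. Background-control endpoint, positive direction vs DMSO baseline.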

[18] = molecular target: Estrogen-related receptor gamma (Homo sapiens) (UniProt P62508); test: ATG_ERRg_TRANS: Attagene TRANS-FACTORIAL HepG2 Assay for human Estrogen-Related Receptor gamma (ERRg) (AID 2282977; active = hit-call score of the fitted dose curve at least 0.9, where 1 is the maximum;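 also: hits increase reporter signal over DMSO so potencies reflect activators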); conditions: HepG2 Attagene TRANS reporter, ERRg transactivation
Summary of the method: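 Transfect HepG2 with multiple GAL4-UAS reporter transcription units; dose chemicals 24 h; isolate RNA, reverse-transcribe with oligo(dT), PCR-amplify, label with 6-FAM, digest with HpaI; size fragments by capillary electrophoresis. DMSO serves as negative control.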

[19] = molecular target: Estrogen receptor (Homo sapiens) (UniProt P03372); test: ATG_ERa_TRANS: Attagene TRANS-FACTORIAL HepG2 Assay for human Estrogen Receptor alpha (ERa) (AID 2282970; active = hit-call score of the fitted dose curve at least 0.9, where 1 is the maximum); conditions: HepG2 Attagene TRANS ERa GAL4 reporter, mRNA
Summary of the method: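 After 24 h of compound treatment, RNA from HepG2 cells bearing transfected GAL4-UAS reporter constructs is converted to cDNA, amplified and fluorescently labelled. Capillary electrophoresis resolves the ERa-linked reporter; DMSO serves as negative control.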

[20] = ATG_VDRE_CIS: Attagene CIS-FACTORIAL HepG2 Assay for human Vitamin D Receptor Element (VDRE) (AID 2282968); conditions: HepG2 VDRE cis-reporter transcription, actives raise or lower the signal
Summary of the method: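 RT-PCR/CE readout of reporter mRNA; HepG2, transient transfection, 24 h dosing; DMSO baseline; bidirectional analysis.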

Measured: AC50

Paired box protein Pax-6 (Homo sapiens), sequence (P26367 whole entry, looked up): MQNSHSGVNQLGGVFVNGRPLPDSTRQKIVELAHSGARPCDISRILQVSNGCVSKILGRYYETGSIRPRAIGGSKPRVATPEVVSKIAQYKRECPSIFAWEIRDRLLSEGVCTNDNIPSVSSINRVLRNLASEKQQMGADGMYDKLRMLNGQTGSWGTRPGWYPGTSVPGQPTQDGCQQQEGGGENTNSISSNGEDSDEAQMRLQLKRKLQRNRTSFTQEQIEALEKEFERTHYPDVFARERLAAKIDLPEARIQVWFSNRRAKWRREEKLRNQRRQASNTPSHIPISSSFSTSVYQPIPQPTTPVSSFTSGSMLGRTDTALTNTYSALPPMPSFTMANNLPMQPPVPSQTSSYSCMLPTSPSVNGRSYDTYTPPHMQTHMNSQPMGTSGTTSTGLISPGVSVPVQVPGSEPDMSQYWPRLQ
X-box-binding protein 1 (Homo sapiens), sequence (P17861 whole entry, looked up): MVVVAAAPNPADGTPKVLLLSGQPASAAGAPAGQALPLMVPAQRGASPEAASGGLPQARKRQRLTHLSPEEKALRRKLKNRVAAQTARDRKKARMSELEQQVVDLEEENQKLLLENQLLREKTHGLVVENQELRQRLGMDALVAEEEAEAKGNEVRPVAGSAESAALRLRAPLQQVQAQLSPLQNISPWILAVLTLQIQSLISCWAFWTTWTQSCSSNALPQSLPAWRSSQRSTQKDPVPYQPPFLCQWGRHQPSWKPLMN
Transcription factor Sp1 (Homo sapiens), sequence (P08047 whole entry, looked up): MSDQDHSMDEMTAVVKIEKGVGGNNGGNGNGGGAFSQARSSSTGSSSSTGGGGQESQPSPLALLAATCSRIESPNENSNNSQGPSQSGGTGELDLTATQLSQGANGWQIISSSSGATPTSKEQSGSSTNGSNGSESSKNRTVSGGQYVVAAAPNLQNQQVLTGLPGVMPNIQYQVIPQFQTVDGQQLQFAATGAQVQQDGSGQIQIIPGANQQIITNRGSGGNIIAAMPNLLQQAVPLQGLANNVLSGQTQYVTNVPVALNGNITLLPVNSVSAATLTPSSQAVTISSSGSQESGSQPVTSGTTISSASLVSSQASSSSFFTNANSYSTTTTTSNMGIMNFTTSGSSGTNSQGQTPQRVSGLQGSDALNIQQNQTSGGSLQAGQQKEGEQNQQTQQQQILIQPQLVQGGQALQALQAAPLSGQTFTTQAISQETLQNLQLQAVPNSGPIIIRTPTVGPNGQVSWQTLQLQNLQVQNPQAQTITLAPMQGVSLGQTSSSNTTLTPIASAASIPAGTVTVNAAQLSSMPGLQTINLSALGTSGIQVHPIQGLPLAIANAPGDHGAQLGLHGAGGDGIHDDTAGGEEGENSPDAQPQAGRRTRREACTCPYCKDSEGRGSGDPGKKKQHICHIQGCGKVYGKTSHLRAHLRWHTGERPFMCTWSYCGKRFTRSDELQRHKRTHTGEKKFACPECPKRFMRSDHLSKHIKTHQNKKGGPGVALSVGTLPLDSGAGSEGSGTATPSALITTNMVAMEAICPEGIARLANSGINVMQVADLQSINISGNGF
Nuclear receptor subfamily 1 group I member 3 (Homo sapiens), sequence (Q14994 whole entry, looked up, the tested form may be a part): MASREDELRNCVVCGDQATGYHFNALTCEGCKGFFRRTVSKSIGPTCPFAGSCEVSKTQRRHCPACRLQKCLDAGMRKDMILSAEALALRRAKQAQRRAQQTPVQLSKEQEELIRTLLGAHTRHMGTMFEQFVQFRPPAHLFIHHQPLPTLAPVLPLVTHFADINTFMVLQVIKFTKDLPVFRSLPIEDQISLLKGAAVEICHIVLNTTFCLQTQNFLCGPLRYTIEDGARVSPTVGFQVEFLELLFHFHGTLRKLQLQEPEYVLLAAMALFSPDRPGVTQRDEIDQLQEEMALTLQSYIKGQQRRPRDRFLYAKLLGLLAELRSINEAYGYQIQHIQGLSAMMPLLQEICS
Signal transducer and activator of transcription 3 (Homo sapiens), sequence (P40763 whole entry, looked up): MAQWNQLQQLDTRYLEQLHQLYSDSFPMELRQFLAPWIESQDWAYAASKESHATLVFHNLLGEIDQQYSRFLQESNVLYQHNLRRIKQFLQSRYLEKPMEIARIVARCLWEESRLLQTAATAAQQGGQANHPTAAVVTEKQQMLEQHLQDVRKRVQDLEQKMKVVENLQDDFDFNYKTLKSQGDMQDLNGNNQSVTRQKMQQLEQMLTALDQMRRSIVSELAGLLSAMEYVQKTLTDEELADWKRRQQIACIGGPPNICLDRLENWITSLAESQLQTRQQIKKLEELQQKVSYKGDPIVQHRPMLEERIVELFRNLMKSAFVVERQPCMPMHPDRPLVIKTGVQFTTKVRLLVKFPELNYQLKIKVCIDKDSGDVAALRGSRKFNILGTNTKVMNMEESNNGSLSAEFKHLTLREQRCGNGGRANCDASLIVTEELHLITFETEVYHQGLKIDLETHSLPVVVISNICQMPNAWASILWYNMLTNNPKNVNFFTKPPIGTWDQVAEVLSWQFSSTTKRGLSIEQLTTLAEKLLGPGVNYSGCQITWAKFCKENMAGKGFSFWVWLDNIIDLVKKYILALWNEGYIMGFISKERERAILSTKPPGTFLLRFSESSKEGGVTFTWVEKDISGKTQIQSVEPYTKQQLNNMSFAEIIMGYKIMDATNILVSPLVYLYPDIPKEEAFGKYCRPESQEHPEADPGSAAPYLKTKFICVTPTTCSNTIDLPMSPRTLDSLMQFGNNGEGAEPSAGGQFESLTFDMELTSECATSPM
Estrogen-related receptor gamma (Homo sapiens), sequence (P62508 whole entry, looked up, the tested form may be a part): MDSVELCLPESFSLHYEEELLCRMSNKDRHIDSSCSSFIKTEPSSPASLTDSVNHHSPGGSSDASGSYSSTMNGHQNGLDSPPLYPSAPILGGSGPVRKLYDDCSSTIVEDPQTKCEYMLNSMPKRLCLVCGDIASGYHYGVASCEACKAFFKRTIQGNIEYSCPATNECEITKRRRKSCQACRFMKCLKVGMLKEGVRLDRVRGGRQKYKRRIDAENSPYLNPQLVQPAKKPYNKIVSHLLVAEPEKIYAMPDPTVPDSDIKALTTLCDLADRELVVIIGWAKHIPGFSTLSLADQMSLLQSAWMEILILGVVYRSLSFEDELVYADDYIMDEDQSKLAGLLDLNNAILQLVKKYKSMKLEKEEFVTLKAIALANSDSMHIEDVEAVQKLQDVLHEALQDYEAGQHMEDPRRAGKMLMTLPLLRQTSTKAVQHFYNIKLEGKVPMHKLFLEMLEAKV
Estrogen receptor (Homo sapiens), sequence (P03372 whole entry, looked up, the tested form may be a part): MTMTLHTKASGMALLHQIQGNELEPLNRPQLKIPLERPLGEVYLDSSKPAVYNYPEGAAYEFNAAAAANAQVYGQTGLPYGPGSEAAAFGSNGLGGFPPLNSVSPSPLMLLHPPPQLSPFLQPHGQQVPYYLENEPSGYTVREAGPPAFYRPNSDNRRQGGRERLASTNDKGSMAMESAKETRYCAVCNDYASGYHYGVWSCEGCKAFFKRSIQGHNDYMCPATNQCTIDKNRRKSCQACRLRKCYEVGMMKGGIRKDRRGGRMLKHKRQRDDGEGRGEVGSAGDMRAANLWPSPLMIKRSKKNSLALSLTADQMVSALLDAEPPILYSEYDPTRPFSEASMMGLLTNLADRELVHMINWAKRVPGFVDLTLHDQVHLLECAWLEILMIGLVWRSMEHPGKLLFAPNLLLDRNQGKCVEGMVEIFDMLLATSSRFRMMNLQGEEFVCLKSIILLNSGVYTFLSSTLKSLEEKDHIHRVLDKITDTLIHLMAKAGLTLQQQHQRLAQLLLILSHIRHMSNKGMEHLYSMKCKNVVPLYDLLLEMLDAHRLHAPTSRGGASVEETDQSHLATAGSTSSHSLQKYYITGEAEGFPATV
Steroid hormone receptor ERR1 (Homo sapiens), sequence (P11474 whole entry, looked up, the tested form may be a part): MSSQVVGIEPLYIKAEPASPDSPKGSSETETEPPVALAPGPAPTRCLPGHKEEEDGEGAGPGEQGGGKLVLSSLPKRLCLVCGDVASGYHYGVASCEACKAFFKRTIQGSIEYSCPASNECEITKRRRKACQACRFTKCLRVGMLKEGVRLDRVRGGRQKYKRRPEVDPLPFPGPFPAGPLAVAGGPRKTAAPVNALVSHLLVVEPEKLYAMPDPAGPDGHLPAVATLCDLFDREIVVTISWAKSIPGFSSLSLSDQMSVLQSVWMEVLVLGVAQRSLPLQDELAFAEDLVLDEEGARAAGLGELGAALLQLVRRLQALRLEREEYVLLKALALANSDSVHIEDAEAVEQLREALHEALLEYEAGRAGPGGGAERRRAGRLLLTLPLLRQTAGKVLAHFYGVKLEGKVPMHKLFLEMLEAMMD

CC(=O)OC1CC(C)OC(C)O1 (stereo unspecified)
inactive: [1] | [2] | [3] | [4] | [5] | [6] | [7] | [8] | [9] | [10] | [11] | [12] | [13] | [14] | [15] | [16] | [17] | [18]

COc1ccc(C(=O)Nc2nc3ccccc3c(NCc3ccccc3)c2C#N)cc1
inactive: [1] | [4] | [5] | [6] | [8] | [9] | [10] | [11] | [12] | [19] | [14] | [15] | [16] | [18]
active: [2] 641 nM | [3] 1.68 µM | [7] 4.43 µM

CCN(CC)CCOc1ccc(C(=C(Cl)c2ccccc2)c2ccccc2)cc1
inactive: [1] | [3] | [4] | [5] | [6] | [8] | [9] | [10] | [11] | [12] | [20] | [15] | [16] | [17]
active: [1] 10.4 µM | [2] 945 nM [middle of 4 runs] | [4] 9.35 µM | [5] 13.6 µM | [7] 2.59 µM [middle of 4 runs] | [8] 6.09 µM | [9] 11.2 µM | [11] 13.1 µM | [12] 3.11 µM | [20] 3.11 µM and 6.33 µM and 1.3 µM | [15] 11.2 µM

O=C(O)CN(CC(=O)O)CC(=O)O
inactive: [1] | [2] | [3] | [4] | [5] | [6] | [7] | [8] | [9] | [10] | [11] | [12] | [20] | [13] | [15] | [18]

CCC(C)N(C)C(=O)c1cc2ccccc2c(-c2ccccc2Cl)n1 (stereo unspecified)
inactive: [5] | [6] | [7] | [8] | [11] | [12] | [19] | [15] | [16]
active: [1] 63 µM | [2] 135 nM | [3] 106 µM | [4] 46.9 µM | [9] 44.3 µM | [10] 41.7 µM | [20] 1.54 µM

CCc1nc(N)nc(N)c1-c1ccc(Cl)cc1
active: [1] 46 µM | [3] 26.8 µM | [4] 42.5 µM | [9] 100 µM | [10] 60.1 µM | [20] 100 µM | [15] 147 µM
inactive: [2] | [5] | [6] | [7] | [8] | [11] | [12] | [19]

CCCCCCC(C=O)=Cc1ccccc1
inactive: [1] | [4] | [5] | [7] | [8] | [9] | [10] | [11] | [12] | [20] | [13] | [15] | [16] | [17]
active: [2] 25.2 µM and 15.7 µM | [3] 4.87 µM and 6.4 µM | [6] 129 µM and 60 µM | [7] 26.3 µM | [15] 60 µM

From PubChem BioAssay (EPA / NIEHS)
